Source: PubChem BioAssay
Rows were chosen to be rich in hits. Some 3.5% of all compounds tested hit in one or more screens of this group.
FBW7 activator = activators of human E3 ligase FBW7 | AlphaScreen FBW7–phospho-cyclin E peptide binding, activator screen | normalized activity (activation), % at 26.1 µM | 650,000 compounds, 0.13% hits | Q969H0; in the data active = normalized activity above about 1.9%;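 also: purified mutant Fbw7 with reduced substrate affinity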
MITF primary = human MITF inhibition, primary screen | AlphaScreen MITF homodimerization, bead proximity signal | AID 1259374 | inhibition, % at 2.6 µM | O75030 | 650,000 compounds, 0.91% hits; in the data active = inhibition above about 50%;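 also: 0% = vehicle wells with protein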
TEAD-YAP inh = TEAD-YAP interaction inhibition | 640,000 compounds, 1.4% hits | AID 1259422 | inhibition, % at 9.12 µM | HEK-TIYL cells, TEAD-Gal4/YAP UAS-luciferase luminescence; in the data active = inhibition above about 32%;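 also: 0% = median of test compound wells and 100% = reference inhibitor wells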
GPR151 ag = human GPR151 activation; Q8TDV0; PathHunter beta-arrestin GPR151 cells, luminescence; activation, % at 11.2 µM; 650,000 compounds, 1% hits; AID 1508602; in the data active = activation above about 4.9%;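 also: 0% = median of compound wells and 100% = cells with positive control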
GPR151 conf act = human GPR151 activation, confirmation screen; 6,700 tested, under 10 active; shares compounds with GPR151 ag; AID 1508609; GPR151 PathHunter beta-arrestin cells, luminescence, 90 min; % of EA-reagent control over plate median; activation, % at 11.2 µM;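 active = mean percent activation across replicates above the confirmation screen cutoff of 4.91%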
GPR119 ag = GPR119 activation, counter-screen for GPR151 activators | AID 1508611 | shares compounds with GPR151 ag | activation, % at 11.2 µM | GPR119 PathHunter beta-arrestin cells, luminescence, 90 min; 0 = compound-well median, 100 = enzyme-acceptor control | 6,700 compounds, 0.3% hits;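 active = mean percent activation in the counterscreen above 29.09%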;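 also: counterscreen on off-target GPR119 to flag nonselective hits from the GPR151 activator screen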
Target sequence (Q8TDV5 whole entry, looked up): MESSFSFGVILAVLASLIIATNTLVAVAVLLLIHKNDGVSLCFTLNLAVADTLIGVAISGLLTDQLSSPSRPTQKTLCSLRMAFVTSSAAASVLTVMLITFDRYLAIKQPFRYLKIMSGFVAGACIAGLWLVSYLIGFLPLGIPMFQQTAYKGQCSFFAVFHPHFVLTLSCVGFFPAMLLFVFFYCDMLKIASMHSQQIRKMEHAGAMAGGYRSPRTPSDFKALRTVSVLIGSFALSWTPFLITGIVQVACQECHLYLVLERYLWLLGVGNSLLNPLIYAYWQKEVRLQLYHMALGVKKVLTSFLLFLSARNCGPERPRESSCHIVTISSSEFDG
Active calls of the source: *; nt = not tested or not shown; ! = a repeat was not active.

SMILES	FBW7 activator	MITF primary	TEAD-YAP inh	GPR151 ag	GPR151 conf act	GPR119 ag
CC[n+]1c(/C=C2\Sc3ccc(-c4ccccc4)cc3N2CCO)ccc2cc(OC)ccc21	-1.2	-22.4	91.1*	13.9*	-0.3	-0.1
COC(=O)c1cc(CNC(=O)C(C)C)cc(NS(=O)(=O)c2ccccc2Cl)c1	0.1	-7.4	-9.4	5.6*	0.4	17.2
CC(C)C(NCCC(=O)c1ccccc1)C(=O)O (centres undefined)	0.2	15.1	-5.5	-0.6	nt	nt
Cc1c(C(=O)Nc2ccc3c(c2)OCO3)sc2ncn(CC(=O)N3CC(C)CC(C)C3)c(=O)c12 (centres undefined)	0.2	12.8	5.8	5.0*	0.5	0.6
COc1ccc(-n2c(=S)[nH]c3cc(C(=O)NC4CCCCC4)ccc3c2=O)cc1	-0.1	-0.2	-5.2	2.3	nt	nt
COc1ccc(/C=N\NC(=O)c2ccc([N+](=O)[O-])cc2)cc1Cl	0.2	17.7	9.1	6.5*	0.7	2.0
Cc1cc(=O)[nH]c(SCc2cn3ccccc3n2)n1	0.1	-4.1	-8.3	-1.3	nt	nt
CCOC(=O)c1c(C)[nH]c(C(=O)COC(=O)CCOc2cccc(C)c2)c1C	0.5	10.8	-0.3	-2.2	nt	nt
CCC1CCCCN1CCN1C(=O)C2C(C(=O)Nc3cc(C)cc(C)c3)C3C=CC2(O3)C1C(=O)NC1CCCC(C)C1C (centres undefined)	0.6	15.0	7.5	-0.3	nt	nt
Clc1ccc(OCCN2CCNCC2)cc1	0.4	14.5	9.6	-0.4	nt	nt
O=C(Nc1ccc(-c2nnc3n2CCCCC3)cc1)Nc1ccc([N+](=O)[O-])cc1	0.1	8.4	3.2	0.1	nt	nt
CC(C)(C)C(=O)COC(=O)c1cccc(S(=O)(=O)N2CCCC2)c1	0.0	3.8	2.8	1.4	nt	nt
C/C(=N/NC(=O)c1ccccc1)C1CC1	0.5	-7.6	-58.0	2.0	nt	nt
CC(C)(C)OC(=O)N1CCC(c2ccnc3cc(C(C)(C)C)nn23)CC1	0.4	-5.3	-7.3	0.6	nt	nt
Cc1cc(C(=O)NC(CC(C)C)C(=O)O)cc(C)c1[N+](=O)[O-] (centres undefined)	-0.1	-21.3	-5.2	0.4	nt	nt
O=C1CSC(c2cccc([N+](=O)[O-])c2)N1Cc1ccccc1 (centres undefined)	-0.1	15.3	-9.6	10.2*	0.6	5.3
Cc1cc2c(c(=O)[nH]1)C(=O)O/C2=C\c1cccs1	-0.2	-1.8	-8.4	-0.6	nt	nt
COc1ccccc1-c1cc(NC(=NCc2ccco2)SC)n[nH]1	-0.2	9.3	50.4*	6.4*	1.1	1.1
Cc1nn(C)cc1-c1nc(C(N)=O)c2[nH]c(=O)n(Cc3ccccc3)c2n1	-0.1	4.8	18.3	0.9	nt	nt
CCc1c(C)nc2cc(-c3cccs3)nn2c1N1CCC(O)CC1	0.4	17.4	1.4	6.2*	1.6	9.1
O=C(NCCN1CCOCC1)c1nn2c(c1Cl)NC(c1ccc(Br)cc1)CC2C(F)(F)F (centres undefined)	0.0	-2.4	-2.0	-0.2	nt	nt
COc1cccc2c1CC(C(=O)Nc1ccc(-c3cn[nH]c3C)cc1OCCN(C)C)CO2 (centres undefined)	0.1	10.1	7.4	6.8*	-0.2	-2.2
O=C(CSCC(=O)Nc1ccc2nc(SCC(=O)Nc3ccccc3)sc2c1)Nc1ccc2ccccc2c1	-0.1	10.7	0.4	-0.9	nt	nt
COc1ccc(CCNc2cc(C)nc(NC3CCC(O)CC3)n2)cc1 (centres undefined)	-0.2	0.5	18.4	6.8*	-1.1	-8.9
CC(C)Oc1ccc(NS(=O)(=O)c2ccc(Cl)cc2)cc1	0.3	5.1	2.1	1.9	nt	nt
SMILES	FBW7 activator	MITF primary	TEAD-YAP inh	GPR151 ag	GPR151 conf act	GPR119 ag
COC(=O)c1ccc(C2C3=C(CC(c4ccc(C)cc4)CC3=O)Nc3ccccc3N2C(C)=O)cc1 (centres undefined)	0.4	17.4	15.3	6.6*	0.2	5.4
Cc1cc(C)nc(SCC(=O)C2CC2)n1	0.1	-5.0	-7.8	0.7	nt	nt
O=C(NCc1ccc(Cl)cc1)C1CCC(Cn2c(=S)[nH]c3ccsc3c2=O)CC1 (centres undefined)	-0.1	5.7	-4.1	7.0*	0.6	14.1
CN(Cc1nnc(-c2ccccc2)o1)Cc1cc(-c2ncccn2)ccc1O	-0.1	6.5	-2.0	10.8*	0.3	13.0
Nc1nc(SCc2ccc(F)cc2)nn1CC(=O)Nc1ccccc1F	-0.1	25.7	-3.8	6.3*	0.3	-4.9
COC(=O)C1=C(C)N(CC(C)C)C(=O)/C1=C\c1ccc(OC)cc1	-0.4	2.2	0.8	0.0	nt	nt
Cc1c(S(=O)(=O)N2CCN(c3ccccc3)CC2)c(=O)n(C)c(=O)n1C	-0.4	7.5	8.3	8.2*	1.1	4.5
